# Cardiac RTF inh – cardiac RTF calcium desensitization; P19429+P45379; IANBD-labeled cardiac RTF, Ca2+ fluorescence; inhibition, % at 7.15 µM; 0.12% of 340,000 active; AID 493244;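 active = inhibition above the mean inhibition of all tested compounds plus 3 SD, cut at about 17% in these data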;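 also: assay run at fixed EC70 calcium of 1.6 mM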
# Myeloid diff MLP – myeloid differentiation induction; ER-HoxA9 myeloid progenitors, lysozyme-GFP differentiation, flow cytometry; calls only at 10 µM; 1% of 360,000 active;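 active = normalized GFP-positive differentiation at or above the plate's own cutoff, the solvent-only control mean plus 3 SD; inconclusive = no clear call, values can overlap the other calls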;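 also: cells exposed to compound for four days before flow analysis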
# RTF Ca sens act – increases calcium sensitivity of human cardiac regulated thin filaments; P19429+P45379; IANBD-labeled TnC RTF fluorescence at EC20 calcium; 0% EC20 calcium, 100% full calcium; activation, % at 7.2 µM; 0.24% of 340,000 active; AID 493008;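 active = activation above the mean over all tested compounds plus 3 SD, cut at about 30% in these data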;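 also: rise in fluorescence read as greater calcium sensitivity of cardiac thin filaments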
# CRFR2-BP ag – agonists of human CRF-binding protein/CRF-R2 receptor complex. HEK293 CRF-R2/CRF-BP, calcium dye fluorescence (FLIPR); percent of saturating CRF peptide response. activation, % at 13.2 µM. 0.46% of 350,000 active. AID 588473;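 active = activation of at least 50%, plus an integration ratio under a set limit after plate pattern correction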;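 also: plate controls were neutral control wells without compound for no effect and CRF at EC100 for full effect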
# CRFBP-R2 block – blocks CRF-induced signaling of the CRF-BP/CRF-R2 complex | HEK293 CRF-R2/CRF-BP, CRF-induced calcium fluorescence | inhibition, % at 11.8 µM | 0.59% of 350,000 active;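 active = inhibition of the ligand-induced calcium signal above about 50% at the single tested concentration, limit read from the data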
# * marks the source's active call; other numbers are inactive results; i = inactive; u = inconclusive; x = not tested or not shown; + = active, no number. Hits are enriched below; roughly 2.2% of the tested compounds scored in any of these assays.
SMILES,Cardiac RTF inh,Myeloid diff MLP,RTF Ca sens act,CRFR2-BP ag,CRFBP-R2 block
CCCCOc1ccc(C(=O)NCC(=O)NC(C)CCc2ccccc2)cc1 (stereo not drawn),2.7,+,-3.5,0.8,-12.7
CCOP(=O)(OCC)c1ccc2ccc3ccccc3c(=O)c2c1,5.6,i,-0.1,-2.0,1.6
CCOc1cc(/C=C2/SC(=S)NC2=O)ccc1OC(=O)c1ccco1,0.3,i,1.7,-2.8,68.9*
Cn1cccc1Cc1nnc(SCC(=O)Nc2cccc(F)c2)n1CCc1ccccc1,2.4,i,4.7,-1.2,11.9
CCOc1ccc(N2CC(C(=O)NCc3nnnn3-c3ccc(C)c(C)c3)CC2=O)cc1 (stereo not drawn),-5.2,i,6.6,-0.4,53.5*
CCOC(=O)c1cc(S(=O)(=O)Nc2ccc(F)cc2F)cn1C,-8.3,i,-4.3,-0.3,71.7*
CCN(CC)C(=O)c1ccc(/C=C/c2c[nH]c3ccccc23)[n+](C)c1,-142.9,i,140.0*,53.6*,-15.5
CCN(c1ccccc1)S(=O)(=O)c1csc(C(N)=O)c1,-6.1,i,0.4,1.4,-0.8
Nc1nc(N)c(Cc2ccc(Cl)cc2Cl)c(N)n1,-0.9,+,-3.6,1.5,-32.0
CC1CCCC(NC(=O)c2ccc(F)c(S(=O)(=O)N3CCOCC3)c2)C1C (stereo not drawn),1.2,i,-1.5,-2.3,8.0
Nc1ccccc1NC1CCCCC1,-2.2,+,2.3,1.4,-18.5
CCOC(=O)CN1C=C(c2ccc3ccccc3n2)C(C[N+](=O)[O-])c2ccccc21 (stereo not drawn),-60.7,+,35.9*,32.1,-10.5
CC1=CC2=NC(=O)CC(C)(C(=O)N(CC(=O)NC3CCCC3)c3ccccc3C)N2C=C1 (stereo not drawn),2.5,i,6.9,-1.3,-1.3
CCOC(=O)C1(C(=O)OCC)CCN(S(=O)(=O)c2ccccc2)CC1,-7.0,i,1.5,-1.5,69.3*
COc1ccc(/C=C(\NC(=O)c2ccco2)C(=O)NCc2ccco2)cc1,-1.3,i,-5.1,-0.2,2.0
CCCCOC(=O)Oc1ccc2c(=O)c(Oc3cccc(C)c3)coc2c1,1.3,i,-0.3,-2.1,56.4*
CCCS(=O)(=O)c1nnnn1-c1cccc(OC)c1,-8.5,x,0.0,1.1,-66.5
CCN(CC(=O)Nc1ccc(NC(C)=O)cc1)C(=O)c1ccc(=O)[nH]c1,3.4,i,-2.9,0.7,-5.0
Cc1ccccc1NC(NC(=O)c1cccs1)C(Cl)(Cl)Cl (stereo not drawn),-1.5,i,-4.4,0.3,-0.8
COC(=O)c1cccc(Nc2nc(-c3cccnc3)nc3ccccc23)c1,2.6,i,-1.3,-0.4,6.7
COc1cccc(NC(=O)C2CCCN(S(=O)(=O)c3ccc(-n4cnnn4)cc3)C2)c1 (stereo not drawn),-2.7,i,-2.0,0.3,86.3*
Cc1c(C)c2ccc(O[C@@H]3O[C@H](CO)[C@H](O)[C@H](O)[C@H]3O)cc2oc1=O,4.6,+,-6.9,1.3,3.3
CC(C)CCn1c(=O)c2ccccc2n2c(CCC(=O)NCC3CCCO3)nnc12 (stereo not drawn),-2.5,i,-0.6,3.9,-22.0
CN1CCN(C(=O)c2ccc3c(c2)N(Cc2ccccc2F)C(=O)c2ccccc2S3=O)CC1 (stereo not drawn),0.7,i,4.2,22.6,-44.9
CCN(CC(=O)Nc1ccc(OC)cc1)C(=O)c1ccc(N2CCCC2=O)cc1,-1.6,i,7.1,-0.3,4.6
SMILES,Cardiac RTF inh,Myeloid diff MLP,RTF Ca sens act,CRFR2-BP ag,CRFBP-R2 block
O=C(NC(Nc1ncc(S(=O)(=O)c2ccc([N+](=O)[O-])cc2)s1)(C(F)(F)F)C(F)(F)F)c1ccc(Cl)cc1,-24.9,i,2.7,33.9,62.2*
O=C(OCC(=O)N1N=C(c2ccc(Cl)cc2)CC1c1ccco1)c1ccco1 (stereo not drawn),-2.6,i,3.6,240.3*,-235.4
COCCN(CC(=O)Nc1ccccc1C(F)(F)F)C(=O)/C=C/c1ccc2ccccc2n1,-1.1,i,0.3,-0.8,-7.0
O=C(NC1CCCCC1)C1CCCN1S(=O)(=O)c1cccc2nsnc12 (stereo not drawn),-1.8,i,-3.0,-2.2,-2.1
Cc1ccn2c(NC3CCCCC3)c(-c3ccc(SC4CCCCC4)cc3)nc2c1,x,+,x,x,x
CSc1ccc(/C=C(/NC(=O)c2ccc(C)cc2)C(=O)Nc2cccc(F)c2)cc1,-4.9,i,3.0,1.5,136.9*
CCCCNS(=O)(=O)NC(=O)C1=C(N2CCCC2)COC1=O,1.1,i,-3.0,-2.0,5.4
O=C(O)C(c1ccccc1)C1(O)CCCC1 (stereo not drawn),-4.7,i,6.9,0.5,96.9*
O=C(NCc1ccccn1)C1CCN(S(=O)(=O)c2cnc[nH]2)CC1,-4.4,i,2.5,0.3,62.6*
